Data taken from the supplement of paper PMC11732987, “Enantioselective OTUD7B fragment discovery through chemoproteomics screening and high-throughput optimisation” (Communications Chemistry, 2025).

Tests used:
Experiment in all cases: log2 ratio of Biotin-Ahx-Ub-VS probe labelling (fragment/DMSO); higher = less target engagement (more negative = stronger competition), active = hit call of the paper (q ≤ 0.05, log2 ratio ≤ -1)
Settings in all cases: compound concentration: 200 uM; treatment time: 3 h
[1] = target: T1, ALG13 (UniProt Q9NP73)
T1 sequence (whole entry): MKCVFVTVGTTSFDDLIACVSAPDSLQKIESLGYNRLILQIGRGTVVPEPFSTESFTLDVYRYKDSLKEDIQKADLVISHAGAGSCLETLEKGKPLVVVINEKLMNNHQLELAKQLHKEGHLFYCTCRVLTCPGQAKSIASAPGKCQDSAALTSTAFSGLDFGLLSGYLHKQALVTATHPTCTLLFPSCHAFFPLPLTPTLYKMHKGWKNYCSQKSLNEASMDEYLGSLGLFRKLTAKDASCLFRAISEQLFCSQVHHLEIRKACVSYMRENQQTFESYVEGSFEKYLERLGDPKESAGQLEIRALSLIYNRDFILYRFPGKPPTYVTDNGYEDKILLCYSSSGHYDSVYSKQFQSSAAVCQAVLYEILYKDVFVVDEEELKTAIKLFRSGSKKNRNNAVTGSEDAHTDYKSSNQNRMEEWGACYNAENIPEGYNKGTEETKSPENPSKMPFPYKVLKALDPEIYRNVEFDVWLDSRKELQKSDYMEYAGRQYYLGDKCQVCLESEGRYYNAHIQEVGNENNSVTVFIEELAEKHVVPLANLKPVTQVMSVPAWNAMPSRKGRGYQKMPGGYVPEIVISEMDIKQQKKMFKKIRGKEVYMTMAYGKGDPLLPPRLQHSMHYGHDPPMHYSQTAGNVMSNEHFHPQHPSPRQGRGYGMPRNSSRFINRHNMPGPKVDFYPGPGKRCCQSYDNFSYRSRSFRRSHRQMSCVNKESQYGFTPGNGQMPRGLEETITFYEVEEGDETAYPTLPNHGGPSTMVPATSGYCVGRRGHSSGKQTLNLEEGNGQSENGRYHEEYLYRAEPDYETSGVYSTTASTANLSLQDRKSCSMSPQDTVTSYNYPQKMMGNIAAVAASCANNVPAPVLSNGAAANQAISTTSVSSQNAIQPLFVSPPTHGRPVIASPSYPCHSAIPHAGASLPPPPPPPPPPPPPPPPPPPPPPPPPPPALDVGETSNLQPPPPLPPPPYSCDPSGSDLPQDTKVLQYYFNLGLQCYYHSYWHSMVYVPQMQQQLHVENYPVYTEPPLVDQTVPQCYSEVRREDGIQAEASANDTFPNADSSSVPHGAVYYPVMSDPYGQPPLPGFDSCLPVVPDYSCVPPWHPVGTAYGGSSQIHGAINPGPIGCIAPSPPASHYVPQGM
How it was run: (§1)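 HEK293T lysate (495 µg per sample, in Tris/CHAPS/IGEPAL buffer with protease inhibitors) was treated in triplicate with fragment at 200 µM or with DMSO for 3 h. It was then treated with Biotin-Ahx-Ub-VS (0.5 µM final) for 1 h. Labelled DUBs were NeutrAvidin-enriched, digested with LysC and trypsin, and run by diaPASEF LC-MS/MS. Spectronaut label-free quantities were global-median-normalised. Values are average log2 ratios fragment/DMSO by unpaired t-test, using proteins with ≥2 unique peptides.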

[2] = target: ATXN3 (UniProt P54252)
Chain of ATXN3 (P54252 whole entry): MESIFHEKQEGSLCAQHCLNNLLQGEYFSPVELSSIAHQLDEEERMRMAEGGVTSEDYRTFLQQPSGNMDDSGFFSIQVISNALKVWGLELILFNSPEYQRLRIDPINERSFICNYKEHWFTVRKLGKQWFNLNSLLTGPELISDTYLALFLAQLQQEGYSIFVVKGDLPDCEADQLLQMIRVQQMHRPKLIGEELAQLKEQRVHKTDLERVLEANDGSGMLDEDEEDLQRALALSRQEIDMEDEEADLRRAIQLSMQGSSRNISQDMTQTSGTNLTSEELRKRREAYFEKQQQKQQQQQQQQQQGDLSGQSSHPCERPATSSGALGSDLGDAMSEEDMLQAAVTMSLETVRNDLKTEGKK
How it was run: as §1

[3] = target: T2, BAP1 (UniProt Q92560)
T2 sequence (whole entry): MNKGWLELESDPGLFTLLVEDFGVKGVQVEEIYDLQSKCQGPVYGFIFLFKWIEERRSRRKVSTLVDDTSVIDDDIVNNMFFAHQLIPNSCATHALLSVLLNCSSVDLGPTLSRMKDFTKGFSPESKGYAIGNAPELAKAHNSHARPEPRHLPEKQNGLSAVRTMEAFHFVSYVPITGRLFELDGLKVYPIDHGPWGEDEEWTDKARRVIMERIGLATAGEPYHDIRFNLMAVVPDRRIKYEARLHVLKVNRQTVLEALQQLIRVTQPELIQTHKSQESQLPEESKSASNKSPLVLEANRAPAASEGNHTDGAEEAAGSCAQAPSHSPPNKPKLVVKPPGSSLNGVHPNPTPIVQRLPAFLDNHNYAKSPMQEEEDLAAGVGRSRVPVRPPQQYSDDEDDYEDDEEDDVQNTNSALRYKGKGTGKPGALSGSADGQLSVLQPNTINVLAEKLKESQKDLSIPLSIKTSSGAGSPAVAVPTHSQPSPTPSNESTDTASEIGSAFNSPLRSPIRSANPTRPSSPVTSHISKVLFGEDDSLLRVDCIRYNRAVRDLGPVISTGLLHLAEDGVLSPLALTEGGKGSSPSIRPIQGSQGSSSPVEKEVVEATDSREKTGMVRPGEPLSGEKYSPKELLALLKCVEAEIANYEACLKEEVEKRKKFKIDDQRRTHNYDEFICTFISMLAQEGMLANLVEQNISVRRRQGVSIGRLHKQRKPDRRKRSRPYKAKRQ
How it was run: as §1

[4] = target: EIF3F (UniProt O00303)
Chain of EIF3F (O00303 whole entry): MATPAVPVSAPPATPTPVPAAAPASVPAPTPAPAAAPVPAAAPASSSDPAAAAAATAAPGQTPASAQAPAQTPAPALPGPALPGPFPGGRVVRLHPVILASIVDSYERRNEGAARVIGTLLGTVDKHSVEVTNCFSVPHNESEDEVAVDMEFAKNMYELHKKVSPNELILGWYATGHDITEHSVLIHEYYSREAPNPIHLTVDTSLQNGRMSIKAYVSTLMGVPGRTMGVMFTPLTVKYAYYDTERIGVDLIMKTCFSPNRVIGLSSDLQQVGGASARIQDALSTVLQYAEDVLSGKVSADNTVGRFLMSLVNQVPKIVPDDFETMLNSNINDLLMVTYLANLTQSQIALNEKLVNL
How it was run: as §1

[5] = target: EIF3H (UniProt O15372)
Chain of EIF3H (O15372 whole entry): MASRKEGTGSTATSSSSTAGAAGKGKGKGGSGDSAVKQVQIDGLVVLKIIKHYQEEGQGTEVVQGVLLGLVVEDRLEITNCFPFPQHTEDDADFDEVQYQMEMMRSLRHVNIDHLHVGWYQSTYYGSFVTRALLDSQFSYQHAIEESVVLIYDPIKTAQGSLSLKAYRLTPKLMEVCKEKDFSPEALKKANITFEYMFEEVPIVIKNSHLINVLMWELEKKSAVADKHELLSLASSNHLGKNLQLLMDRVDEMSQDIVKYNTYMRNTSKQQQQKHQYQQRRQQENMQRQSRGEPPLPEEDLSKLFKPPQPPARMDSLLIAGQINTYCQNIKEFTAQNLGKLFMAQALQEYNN
How it was run: as §1

[6] = target: T3, FAM105A (UniProt Q9NUU6)
T3 sequence (whole entry): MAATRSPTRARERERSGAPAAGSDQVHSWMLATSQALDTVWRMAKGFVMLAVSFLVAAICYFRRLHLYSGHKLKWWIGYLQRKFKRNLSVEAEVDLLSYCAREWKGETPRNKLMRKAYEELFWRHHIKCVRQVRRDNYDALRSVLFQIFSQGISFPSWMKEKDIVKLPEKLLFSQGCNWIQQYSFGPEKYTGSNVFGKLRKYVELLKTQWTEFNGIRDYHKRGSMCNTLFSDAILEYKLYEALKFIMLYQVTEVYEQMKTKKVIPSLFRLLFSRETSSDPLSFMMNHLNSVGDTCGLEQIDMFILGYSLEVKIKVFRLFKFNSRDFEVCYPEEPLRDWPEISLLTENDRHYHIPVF
How it was run: as §1

[7] = target: OTUB1 (UniProt Q96FW1)
Chain of OTUB1 (Q96FW1 whole entry): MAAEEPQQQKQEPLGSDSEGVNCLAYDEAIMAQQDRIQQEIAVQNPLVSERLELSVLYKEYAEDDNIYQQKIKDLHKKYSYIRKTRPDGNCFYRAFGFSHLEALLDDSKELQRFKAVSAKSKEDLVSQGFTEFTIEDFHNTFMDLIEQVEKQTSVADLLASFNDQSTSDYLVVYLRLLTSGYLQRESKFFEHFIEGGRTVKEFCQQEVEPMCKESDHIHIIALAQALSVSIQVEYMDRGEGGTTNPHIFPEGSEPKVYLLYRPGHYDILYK
How it was run: as §1

[8] = target: T4, OTUD4 (UniProt Q01804)
T4 sequence (whole entry): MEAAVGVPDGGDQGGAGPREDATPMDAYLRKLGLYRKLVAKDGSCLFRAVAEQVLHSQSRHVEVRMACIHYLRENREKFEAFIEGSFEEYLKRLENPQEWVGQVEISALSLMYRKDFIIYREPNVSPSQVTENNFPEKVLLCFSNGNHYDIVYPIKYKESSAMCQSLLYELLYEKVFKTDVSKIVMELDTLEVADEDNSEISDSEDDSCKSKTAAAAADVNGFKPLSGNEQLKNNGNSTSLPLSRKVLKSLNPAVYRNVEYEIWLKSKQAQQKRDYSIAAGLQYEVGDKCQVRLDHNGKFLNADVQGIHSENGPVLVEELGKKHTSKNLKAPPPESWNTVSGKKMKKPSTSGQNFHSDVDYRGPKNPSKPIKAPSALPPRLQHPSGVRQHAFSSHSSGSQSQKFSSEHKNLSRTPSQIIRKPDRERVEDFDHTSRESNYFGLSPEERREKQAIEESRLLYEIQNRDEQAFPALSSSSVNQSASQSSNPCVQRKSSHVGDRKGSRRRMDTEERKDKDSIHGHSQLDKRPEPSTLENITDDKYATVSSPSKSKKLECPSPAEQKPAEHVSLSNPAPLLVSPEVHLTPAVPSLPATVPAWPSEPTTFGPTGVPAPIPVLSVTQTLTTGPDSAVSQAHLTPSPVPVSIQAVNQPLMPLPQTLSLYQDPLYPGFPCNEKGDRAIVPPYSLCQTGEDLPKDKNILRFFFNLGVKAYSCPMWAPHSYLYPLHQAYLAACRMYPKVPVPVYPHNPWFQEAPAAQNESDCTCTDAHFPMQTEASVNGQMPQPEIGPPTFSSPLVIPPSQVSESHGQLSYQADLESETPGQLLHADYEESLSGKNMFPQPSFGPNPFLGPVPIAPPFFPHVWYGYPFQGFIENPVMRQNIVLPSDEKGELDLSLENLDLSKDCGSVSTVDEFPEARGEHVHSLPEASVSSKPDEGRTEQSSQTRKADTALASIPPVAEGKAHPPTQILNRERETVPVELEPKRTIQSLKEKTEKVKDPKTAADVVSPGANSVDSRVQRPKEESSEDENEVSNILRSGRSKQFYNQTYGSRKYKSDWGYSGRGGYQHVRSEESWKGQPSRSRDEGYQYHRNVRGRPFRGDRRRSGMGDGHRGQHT
How it was run: as §1

[9] = target: T5, OTUD5 (UniProt Q96G74)
T5 sequence (whole entry): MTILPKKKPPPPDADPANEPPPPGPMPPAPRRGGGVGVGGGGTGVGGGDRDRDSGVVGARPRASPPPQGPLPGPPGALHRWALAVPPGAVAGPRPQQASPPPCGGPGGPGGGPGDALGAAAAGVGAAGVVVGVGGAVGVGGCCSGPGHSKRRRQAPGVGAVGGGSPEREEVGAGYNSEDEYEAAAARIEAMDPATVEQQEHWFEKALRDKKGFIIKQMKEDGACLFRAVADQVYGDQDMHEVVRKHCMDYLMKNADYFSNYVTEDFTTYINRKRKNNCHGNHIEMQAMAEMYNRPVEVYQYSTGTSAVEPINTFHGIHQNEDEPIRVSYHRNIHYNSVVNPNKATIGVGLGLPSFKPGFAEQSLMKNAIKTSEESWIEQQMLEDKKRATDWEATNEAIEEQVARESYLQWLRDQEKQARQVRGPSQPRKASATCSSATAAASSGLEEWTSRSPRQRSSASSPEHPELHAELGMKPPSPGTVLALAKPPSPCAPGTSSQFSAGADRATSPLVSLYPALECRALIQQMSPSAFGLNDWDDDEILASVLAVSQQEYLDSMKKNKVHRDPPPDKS
How it was run: as §1

Measured: log2 ratio of Biotin-Ahx-Ub-VS probe labelling

CCC(NC(=O)CCl)c1ccc(Cl)cc1 (centres undefined)
inactive: [1] 0.101 | [2] -0.139 | [4] -0.0176 | [5] -0.0528 | [6] 0.315 | [7] -0.267 | [8] -0.628 | [9] -0.123
active: [3] -2.81
